Target: Solute carrier family 2, facilitated glucose transporter member 1 (Homo sapiens) (UniProt P11166)
Assay: ST_JUDE_LEISH: Cytotoxicity at 2uM final concentration against transgenic Leishmania Mexicana promastigotes LmGLUT1 that are glucose transport deficient and complemented with the human glucose transporter GLUT1. Activity is measured by DNA content using SYBR green in vitro
Assay type: functional

Solute carrier family 2, facilitated glucose transporter member 1 (Homo sapiens), sequence (P11166 whole entry): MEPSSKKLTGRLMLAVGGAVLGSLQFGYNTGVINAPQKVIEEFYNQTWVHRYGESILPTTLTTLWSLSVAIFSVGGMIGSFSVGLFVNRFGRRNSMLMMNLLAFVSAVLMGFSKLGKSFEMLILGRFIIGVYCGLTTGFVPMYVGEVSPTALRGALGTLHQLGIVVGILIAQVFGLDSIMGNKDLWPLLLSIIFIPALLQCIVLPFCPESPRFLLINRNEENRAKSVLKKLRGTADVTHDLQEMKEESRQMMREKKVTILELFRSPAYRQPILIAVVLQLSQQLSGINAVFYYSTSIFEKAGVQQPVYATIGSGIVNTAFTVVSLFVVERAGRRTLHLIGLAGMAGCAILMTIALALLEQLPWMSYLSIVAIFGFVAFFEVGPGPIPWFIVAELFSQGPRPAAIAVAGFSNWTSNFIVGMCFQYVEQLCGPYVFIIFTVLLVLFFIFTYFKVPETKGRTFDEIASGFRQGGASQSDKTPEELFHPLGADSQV

Row | Structure (SMILES) | inhibition
1 | COc1cc2c(cc1C(F)(F)F)N(C(=O)Nc1cc(F)cc(-c3cncnc3)c1)CC2 | 11.6%
2 | COc1ccc(Cl)cc1N1CCN(CCCNC(=O)c2ccc(-c3nc4cc(Cl)c(C)cc4[nH]3)s2)CC1 | 4.06%
3 | COc1cc(C)nc2ccc(NC(=O)Nc3ccc([N+](=O)[O-])cc3C)cc12 | 3.91%
4 | OC1CCCN(Cc2ccc(-c3cccc(-c4nc5ccccc5[nH]4)c3)cc2)C1 (stereo not given) | 2.79%
5 | O=C(Cn1c(CCc2cccc(F)c2F)nc(=O)c2ccccc21)N(Cc1ccc(-c2ccc(C(F)(F)F)cc2)cc1)C1CCN(C2CCOCC2)CC1 | 1.91%
6 | O=C(C1CC1)N1c2ccccc2CCc2ccccc21 | -0.93%
7 | CCCCC(N)COc1cccc2c(-c3ccncc3)c(-c3cccc(NC(=O)Nc4ccccc4)c3)nn12 (stereo not given) | 3.39%
8 | COc1ccc2c(C)cc(NCCCN(C)C)nc2c1 | 0.02%
9 | Cc1ccc2c(c1)c(-c1ccccc1)c(-c1ccccc1)n2CC(O)CN1CCN(CC=Cc2ccccc2)CC1 (stereo not given) | 0.38%
10 | CN(C)CCOc1cc(NC(=O)c2ccc(-c3ccc(Cl)cc3Cl)cc2)ccc1-c1ccccc1 | 0.11%
11 | Cc1cc(N[C@@H](CC(C)C)C(=O)NC2CCCC2)nc(NCCc2ccc(F)cc2)n1 | 3.05%
12 | CCOC(=O)c1ccc(NC(=O)N(Cc2ccc(-c3ccc(CN4CCNCC4)cc3)cc2)C2CCN(Cc3ccccc3)CC2)cc1 | 3.61%
13 | FC(F)(F)c1cccc(C=NNc2nc3ccccc3[nH]2)c1 | 10.7%
14 | Cc1ccccc1CNc1noc(-c2sccc2Br)n1 | -2.66%
15 | COC(=O)c1c(NC(=O)c2cccc(C(F)(F)F)c2)sc2c1CCN(Cc1ccccc1)C2 | 1.14%
16 | Cc1cc(C)c(NC(=O)NC2CCN(CCCCCNC(=O)/C=C/c3ccc(Cl)c(Cl)c3)C2)c(C)c1 (stereo not given) | 2.03%
17 | CCOC(=O)CCCc1cc(NC2CCN(C)CC2)nc(Nc2ccc(C)cc2)n1 | -2.45%
18 | CCCc1ccc(N2C(N)=NC(N)=NC2(C)C)cc1 | 1.9%
19 | COC(=O)c1cc2cccc(NC[C@@H](C)NC[C@H](O)c3cccc(Cl)c3)c2[nH]1 | -0.1%
20 | COc1ccc(-c2cnc3ccc(NCc4ccc(F)cc4)nn23)cc1OC | 4.06%

Row | Structure (SMILES) | inhibition
21 | COc1ccccc1CCN(C)CCN1CCC(NC(=O)c2ccc(-c3ccc(C(F)(F)F)cc3)cc2)CC1 | 1.81%
22 | O=C(O)/C=C/c1cccc(F)c1F | 1.29%
23 | CCCC(=O)Nc1ccc(OCCCN(Cc2ccccc2OC(F)(F)F)c2ccc(C#N)c(C(F)(F)F)c2)cc1 | 3.69%
24 | O=C(Nc1cccc(CN2CCCN(Cc3ccc(O)cc3)CC2)c1)c1cccc(F)c1 | 10.8%
25 | COc1ccc(CNCCc2cccs2)cc1-c1ccc(S(=O)(=O)NCCN2CCCC2)s1 | 4.99%
26 | Cc1cc(N)c2cc(NC(=O)c3cc(C(F)(F)F)cc(C(F)(F)F)c3)ccc2n1 | 0.38%
27 | CCc1cn2c3c(cc(C(=O)N[C@@H](Cc4cc(F)cc(F)c4)[C@H](O)CNC4CCCCC4)cc13)N(C)S(=O)(=O)CC2 | 0.79%
28 | Cc1[nH]c(C)c(-c2ccc(CCc3cccc(C(F)(F)F)c3)nc2)c(=O)c1Cl | 2.83%
29 | NC1CCN(Cc2cccc(-c3csc(-c4nc5ccccc5[nH]4)c3)c2)C1 (stereo not given) | 2.21%
30 | COCCNCc1ccc(-c2cccc(CNc3ccc(OC)cc3)c2)cc1 | 11.3%
31 | COc1ccc2ncc(F)c(CCN3CCC(NCc4cnc5c(c4)NC(=O)CS5)CC3)c2c1 | 1.52%
32 | O=C(CCCc1ccccc1)Nc1cccc(N2CCC(N3CCN(c4ccccc4O)CC3)CC2)c1 | 11.8%
33 | Cc1cnn(-c2cccc(C(=O)NC3CCC(CCN4CCc5ccc(C#N)cc5CC4)CC3)c2)c1 (stereo not given) | 1.35%
34 | CCNC[C@H]1CCCN1CCOc1ccc(-n2cnc3cc(-c4ccc(Cl)cc4)sc3c2=O)cc1OC | -0.44%
35 | CC(C)(C)c1ccc(Cc2cccc3nc(N)nc(N)c23)cc1 | 21%
36 | Cc1cc(CN2CC[C@H](NC(=O)c3ccc(Cl)c(Cl)c3)C2)ccc1OCCN1CCNCC1 | -0.62%
37 | O=C(c1ccc2ccccc2n1)N1CCCc2cc(Br)ccc21 | 8.95%
38 | CCCCNCCOc1ccc(-c2nc(-c3ccccc3)c(-c3ccccc3)[nH]2)cc1 | 1.09%
39 | CN1CCN(CCCNCc2cccc(-c3ccc(CNCCc4ccccc4)cc3)c2)CC1 | 2.41%
40 | COc1ccc(NC(=O)C2c3ccccc3C(=O)N(C3CCCC3)C2c2cccs2)cc1 (stereo not given) | 5.7%

Target: Hexose transporter 1 (Plasmodium falciparum) (UniProt O97467)
Assay: ST_JUDE_LEISH: Cytotoxicity at 2uM final concentration against transgenic Leishmania Mexicana promastigotes LmPfHT that are glucose transport deficient and complemented with the Plasmodium falciparum hexose transporter. Activity is measured by DNA content using SYBR green in vitro
Assay type: functional

Row | Structure (SMILES) | inhibition
41 | COc1cc2c(cc1C(F)(F)F)N(C(=O)Nc1cc(F)cc(-c3cncnc3)c1)CC2 | 1.94%
42 | COc1ccc(Cl)cc1N1CCN(CCCNC(=O)c2ccc(-c3nc4cc(Cl)c(C)cc4[nH]3)s2)CC1 | 1.78%
43 | COc1cc(C)nc2ccc(NC(=O)Nc3ccc([N+](=O)[O-])cc3C)cc12 | 2.99%
44 | OC1CCCN(Cc2ccc(-c3cccc(-c4nc5ccccc5[nH]4)c3)cc2)C1 (stereo not given) | 1.57%
45 | O=C(Cn1c(CCc2cccc(F)c2F)nc(=O)c2ccccc21)N(Cc1ccc(-c2ccc(C(F)(F)F)cc2)cc1)C1CCN(C2CCOCC2)CC1 | 2.37%
46 | O=C(C1CC1)N1c2ccccc2CCc2ccccc21 | -0.1%
47 | CCCCC(N)COc1cccc2c(-c3ccncc3)c(-c3cccc(NC(=O)Nc4ccccc4)c3)nn12 (stereo not given) | 2.13%
48 | COc1ccc2c(C)cc(NCCCN(C)C)nc2c1 | -0.64%
49 | Cc1ccc2c(c1)c(-c1ccccc1)c(-c1ccccc1)n2CC(O)CN1CCN(CC=Cc2ccccc2)CC1 (stereo not given) | 1.97%
50 | CN(C)CCOc1cc(NC(=O)c2ccc(-c3ccc(Cl)cc3Cl)cc2)ccc1-c1ccccc1 | 0.95%
51 | Cc1cc(N[C@@H](CC(C)C)C(=O)NC2CCCC2)nc(NCCc2ccc(F)cc2)n1 | 1.34%
52 | CCOC(=O)c1ccc(NC(=O)N(Cc2ccc(-c3ccc(CN4CCNCC4)cc3)cc2)C2CCN(Cc3ccccc3)CC2)cc1 | 2.86%
53 | FC(F)(F)c1cccc(C=NNc2nc3ccccc3[nH]2)c1 | 8.25%
54 | Cc1ccccc1CNc1noc(-c2sccc2Br)n1 | -1.49%
55 | COC(=O)c1c(NC(=O)c2cccc(C(F)(F)F)c2)sc2c1CCN(Cc1ccccc1)C2 | 5%
56 | Cc1cc(C)c(NC(=O)NC2CCN(CCCCCNC(=O)/C=C/c3ccc(Cl)c(Cl)c3)C2)c(C)c1 (stereo not given) | 2.36%
57 | CCOC(=O)CCCc1cc(NC2CCN(C)CC2)nc(Nc2ccc(C)cc2)n1 | 0.71%
58 | CCCc1ccc(N2C(N)=NC(N)=NC2(C)C)cc1 | 1.17%
59 | COC(=O)c1cc2cccc(NC[C@@H](C)NC[C@H](O)c3cccc(Cl)c3)c2[nH]1 | 1.58%
60 | COc1ccc(-c2cnc3ccc(NCc4ccc(F)cc4)nn23)cc1OC | 4.1%

Row | Structure (SMILES) | inhibition
61 | COc1ccccc1CCN(C)CCN1CCC(NC(=O)c2ccc(-c3ccc(C(F)(F)F)cc3)cc2)CC1 | 1.97%
62 | O=C(O)/C=C/c1cccc(F)c1F | 1.5%
63 | CCCC(=O)Nc1ccc(OCCCN(Cc2ccccc2OC(F)(F)F)c2ccc(C#N)c(C(F)(F)F)c2)cc1 | 9.22%
64 | O=C(Nc1cccc(CN2CCCN(Cc3ccc(O)cc3)CC2)c1)c1cccc(F)c1 | 10.4%
65 | COc1ccc(CNCCc2cccs2)cc1-c1ccc(S(=O)(=O)NCCN2CCCC2)s1 | 5.45%
66 | Cc1cc(N)c2cc(NC(=O)c3cc(C(F)(F)F)cc(C(F)(F)F)c3)ccc2n1 | 1.04%
67 | CCc1cn2c3c(cc(C(=O)N[C@@H](Cc4cc(F)cc(F)c4)[C@H](O)CNC4CCCCC4)cc13)N(C)S(=O)(=O)CC2 | 0.2%
68 | Cc1[nH]c(C)c(-c2ccc(CCc3cccc(C(F)(F)F)c3)nc2)c(=O)c1Cl | 2.18%
69 | NC1CCN(Cc2cccc(-c3csc(-c4nc5ccccc5[nH]4)c3)c2)C1 (stereo not given) | 1.55%
70 | COCCNCc1ccc(-c2cccc(CNc3ccc(OC)cc3)c2)cc1 | 8.16%
71 | COc1ccc2ncc(F)c(CCN3CCC(NCc4cnc5c(c4)NC(=O)CS5)CC3)c2c1 | 2.49%
72 | O=C(CCCc1ccccc1)Nc1cccc(N2CCC(N3CCN(c4ccccc4O)CC3)CC2)c1 | 7.32%
73 | Cc1cnn(-c2cccc(C(=O)NC3CCC(CCN4CCc5ccc(C#N)cc5CC4)CC3)c2)c1 (stereo not given) | 6.24%
74 | CCNC[C@H]1CCCN1CCOc1ccc(-n2cnc3cc(-c4ccc(Cl)cc4)sc3c2=O)cc1OC | -1.99%
75 | CC(C)(C)c1ccc(Cc2cccc3nc(N)nc(N)c23)cc1 | 16.4%
76 | Cc1cc(CN2CC[C@H](NC(=O)c3ccc(Cl)c(Cl)c3)C2)ccc1OCCN1CCNCC1 | 0.59%
77 | O=C(c1ccc2ccccc2n1)N1CCCc2cc(Br)ccc21 | 1.96%
78 | CCCCNCCOc1ccc(-c2nc(-c3ccccc3)c(-c3ccccc3)[nH]2)cc1 | -0.08%
79 | CN1CCN(CCCNCc2cccc(-c3ccc(CNCCc4ccccc4)cc3)c2)CC1 | 3.07%
80 | COc1ccc(NC(=O)C2c3ccccc3C(=O)N(C3CCCC3)C2c2cccs2)cc1 (stereo not given) | 4.78%

From ChEMBL document CHEMBL3433997, “St. Jude Leishmania screening dataset” (2016)
